In PubChem BioAssay one finds growth inhibition, inhibition and outcome data, which are given here for 20 compounds.

Values without a mark were called inactive. For some of these results: Results with a measured potency or affinity are listed apart. Calls of active or inactive are those of the source. Unless noted, no rule for the calls is given here.

The nature of experiment [1]: antimalarial activity against Dd2 strain (AID 2302;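 active = growth inhibition above 50% at the single 2 µM test dose, taken to imply half-maximal potency below 2 µM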;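 also: 0% = DMSO untreated growth and 100% = chloroquine plus artemisinin killed control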). Particulars: P. falciparum Dd2 in RBCs, LDH growth readout, 72 h; at 2 µM; stronger effect = higher value.
Experiment [2] is described as follows: HepG2 cytotoxicity, primary screen, cytotoxicity control for P. falciparum antimalarial project, cell-based, ATP luminescence (AID 2303;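 active = inhibition above 50%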;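 also: 0% = DMSO wells and 100% = digitonin-killed cells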). Particulars: HepG2 viability, 24-48 h, at 10 µM, stronger effect = higher value.
In experiment [3] the target is L-lactate dehydrogenase (Plasmodium falciparum (isolate CDC / Honduras)) (UniProt Q27743). Briefly: PfLDH activity inhibition – cell lysate, 3D7 strain, counter-screen for P. falciparum growth inhibition project (AID 2304).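 Also: 0% = vehicle and 100% = reference inhibitor.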 The conditions noted are these: P. falciparum 3D7 crude extract, LDH APAD/NBT absorbance; at 2 µM; stronger effect = higher value.
Chain of L-lactate dehydrogenase (Plasmodium falciparum (isolate CDC / Honduras)) (Q27743 whole entry, looked up): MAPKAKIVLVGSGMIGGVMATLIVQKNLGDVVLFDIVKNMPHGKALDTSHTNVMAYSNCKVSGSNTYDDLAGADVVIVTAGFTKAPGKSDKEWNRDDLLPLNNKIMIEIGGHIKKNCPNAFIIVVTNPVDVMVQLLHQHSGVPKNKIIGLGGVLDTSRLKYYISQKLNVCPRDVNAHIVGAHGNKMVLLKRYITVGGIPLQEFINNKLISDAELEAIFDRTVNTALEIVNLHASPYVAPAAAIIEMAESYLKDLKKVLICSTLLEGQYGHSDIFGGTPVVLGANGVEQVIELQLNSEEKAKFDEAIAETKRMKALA
Experiment [4] in a line: inhibition of 3D7 malaria parasite growth – strain 3D7 (AID 2306).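 Also: 0% = DMSO wells and 100% = chloroquine plus artemisinin control wells.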 The conditions noted are these: P. falciparum 3D7 erythrocytic growth, LDH absorbance, 72 h; at 2 µM; stronger effect = higher value.
For experiment [5], the target named is Calcium-dependent protein kinase 1 (Plasmodium falciparum (isolate 3D7)) (UniProt P62344). The experiment is described as follows: PfCDPK1 kinase inhibitors, biochemical, TCAMS library (AID 1159585; cut-off not given, nearly all actives have IC50 up to about 0.98 µM;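 also: inhibitors leave more ATP so luminescence rises with inhibition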). The conditions noted are these: recombinant PfCDPK1, Kinase-Glo ATP depletion luminescence.
Chain of Calcium-dependent protein kinase 1 (Plasmodium falciparum (isolate 3D7)) (P62344 whole entry, looked up): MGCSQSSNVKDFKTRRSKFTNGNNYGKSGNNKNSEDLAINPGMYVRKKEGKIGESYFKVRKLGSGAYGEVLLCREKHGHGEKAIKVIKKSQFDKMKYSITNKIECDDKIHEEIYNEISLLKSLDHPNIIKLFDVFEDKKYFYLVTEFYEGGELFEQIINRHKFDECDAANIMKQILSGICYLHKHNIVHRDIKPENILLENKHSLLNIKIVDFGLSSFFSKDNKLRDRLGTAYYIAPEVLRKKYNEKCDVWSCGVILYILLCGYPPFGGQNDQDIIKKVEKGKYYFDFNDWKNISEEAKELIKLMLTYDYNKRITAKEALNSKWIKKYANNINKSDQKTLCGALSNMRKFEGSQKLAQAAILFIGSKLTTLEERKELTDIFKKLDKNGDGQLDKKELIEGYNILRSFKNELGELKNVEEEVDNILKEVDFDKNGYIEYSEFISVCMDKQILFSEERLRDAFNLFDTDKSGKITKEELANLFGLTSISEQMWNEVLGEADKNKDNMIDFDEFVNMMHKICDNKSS
Experiment [6] addresses Plasmodium falciparum protein kinase 6 (PK6, PF3D7_1337100) (UniProt Q8IDW1). The experiment is described as follows: PfPK6 kinase inhibitors, biochemical, TCAMS library (AID 1159586). The conditions noted are these: recombinant PfPK6, Kinase-Glo ATP depletion luminescence.
The target of experiment [7] is Protein kinase 7 (PK7), Plasmodium falciparum 3D7 (PF3D7_0213400) (UniProt Q7YTF7). The experiment is described as follows: inhibition of Plasmodium PK7 catalytic activity – biochemical, TCAMS antimalarial set, Kinase-Glo luminescence (AID 1159587). Particulars: recombinant PfPK7, Kinase-Glo ATP depletion luminescence.
Chain of Protein kinase 7 (PK7), Plasmodium falciparum 3D7 (PF3D7_0213400) (Q7YTF7 1-343): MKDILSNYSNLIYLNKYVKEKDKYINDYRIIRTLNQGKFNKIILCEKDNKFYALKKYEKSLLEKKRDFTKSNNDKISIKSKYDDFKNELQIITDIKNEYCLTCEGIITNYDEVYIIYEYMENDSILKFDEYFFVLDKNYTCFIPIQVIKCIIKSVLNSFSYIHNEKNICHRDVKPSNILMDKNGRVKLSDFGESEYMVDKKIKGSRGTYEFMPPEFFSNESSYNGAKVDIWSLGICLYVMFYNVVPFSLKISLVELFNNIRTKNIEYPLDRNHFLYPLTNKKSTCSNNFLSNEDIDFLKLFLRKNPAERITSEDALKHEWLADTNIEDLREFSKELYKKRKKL
In experiment [8] the target is Calcium-dependent protein kinase 4 (Plasmodium falciparum (isolate 3D7)) (UniProt Q8IBS5). Briefly: PfCDPK4 kinase inhibitors, biochemical, TCAMS library (AID 1159588; cut-off not given, nearly all actives have IC50 up to about 0.91 µM). The conditions noted are these: recombinant PfCDPK4, Kinase-Glo ATP depletion luminescence.
Chain of Calcium-dependent protein kinase 4 (Plasmodium falciparum (isolate 3D7)) (Q8IBS5 whole entry, looked up): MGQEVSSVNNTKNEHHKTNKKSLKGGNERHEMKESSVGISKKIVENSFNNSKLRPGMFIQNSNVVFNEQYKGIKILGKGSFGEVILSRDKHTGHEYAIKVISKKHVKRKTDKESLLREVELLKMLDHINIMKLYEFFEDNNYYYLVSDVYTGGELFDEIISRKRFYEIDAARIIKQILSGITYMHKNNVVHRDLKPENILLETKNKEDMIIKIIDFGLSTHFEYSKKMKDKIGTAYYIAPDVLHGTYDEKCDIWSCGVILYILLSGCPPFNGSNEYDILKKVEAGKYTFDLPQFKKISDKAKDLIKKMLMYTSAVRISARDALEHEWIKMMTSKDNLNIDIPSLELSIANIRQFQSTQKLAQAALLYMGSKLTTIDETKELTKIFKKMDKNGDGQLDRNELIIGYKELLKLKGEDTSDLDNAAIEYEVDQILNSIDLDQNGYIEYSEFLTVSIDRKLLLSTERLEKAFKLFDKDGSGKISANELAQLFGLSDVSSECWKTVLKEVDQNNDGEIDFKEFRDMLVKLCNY

Chain of Plasmodium falciparum protein kinase 6 (PK6, PF3D7_1337100) (Q8IDW1 1-305): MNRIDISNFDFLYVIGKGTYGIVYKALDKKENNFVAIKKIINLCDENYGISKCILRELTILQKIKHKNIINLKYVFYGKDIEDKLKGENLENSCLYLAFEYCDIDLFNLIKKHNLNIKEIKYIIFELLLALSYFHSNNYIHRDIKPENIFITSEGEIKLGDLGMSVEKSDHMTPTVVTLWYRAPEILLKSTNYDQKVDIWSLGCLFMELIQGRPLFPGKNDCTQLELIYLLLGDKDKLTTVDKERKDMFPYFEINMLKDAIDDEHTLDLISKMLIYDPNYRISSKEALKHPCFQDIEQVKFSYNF

On to `c1cc(-c2ccc(CNCCCn3ccnc3)cc2)cc(-c2nc3ccccc3[nH]2)c1`, for which the values for the growth inhibition in experiment [1] and in experiment [4] were 100% (active) and 101% (active), respectively. The inhibition was 17% in experiment [2] and 5% in experiment [3]. Further, the result in experiment [5], in experiment [6], in experiment [7] and in experiment [8] was inactive.

As for `CN1CCN(c2ccc(-c3cccc(NC(=O)c4ccc5ccccc5c4)c3)nn2)CC1`, the growth inhibition in experiment [1] was 26%; in experiment [4], 94% (active). Also, the inhibition is 17% in experiment [2] and -2% in experiment [3]. Further, the result in experiment [5], in experiment [6], in experiment [7] and in experiment [8] was inactive.

As for `FC(F)(F)c1cccc(CCNc2nccc(NCc3ccc(Cl)cc3Cl)n2)c1`, the growth inhibition in experiment [1] is 59% (active); in experiment [4], 97% (active). For the same compound, the inhibition is 8% in experiment [2] and 1% in experiment [3]. The outcome in experiment [5], in experiment [6], in experiment [7] and in experiment [8] was inactive.

Take `COc1cccc(NC(=O)c2cc(C(=O)Nc3cccc(OC)c3)cc([N+](=O)[O-])c2)c1`: the growth inhibition in experiment [1] is 61% (active); in experiment [4], 99% (active). Besides, the values for the inhibition in experiment [2] and in experiment [3] were 1% and -3%, respectively. The result in experiment [5], in experiment [6], in experiment [7] and in experiment [8] was inactive.

On to `CNS(=O)(=O)c1ccc(NC(=O)c2cc(-c3cccnc3)nc3ccc(Br)cc23)cc1`, for which the growth inhibition is 55% (active) in experiment [1] and 101% (active) in experiment [4]. The inhibition was 9% in experiment [2] and 5% in experiment [3]. For the same compound, the outcome in experiment [5], in experiment [6], in experiment [7] and in experiment [8] was inactive.

Regarding `COc1cc2nccc(Nc3cccc(Oc4ccccc4)c3)c2cc1OC`, the growth inhibition in experiment [1] was 95% (active); in experiment [4], 102% (active). For the same compound, the inhibition was 25% in experiment [2] and -2% in experiment [3]. In addition, the result in experiment [5], in experiment [6], in experiment [7] and in experiment [8] was inactive.

In the case of `CC(C)Nc1cc(C(=O)N[C@@H](Cc2ccccc2)[C@H](O)CNCc2cccc(C(F)(F)F)c2)c(F)c(N2CCCCS2(=O)=O)c1`, the growth inhibition is 78% (active) in experiment [1] and 93% (active) in experiment [4]. In addition, the figures for the inhibition in experiment [2] and in experiment [3] were -5% and -2%, respectively. Further, the result in experiment [5], in experiment [6], in experiment [7] and in experiment [8] was inactive.

In the case of `CCN(CCCN1CCCCC1)c1cc(C)nc(Nc2ccc(C)cc2C(F)(F)F)n1`, the results for the growth inhibition in experiment [1] and in experiment [4] were 35% and 101% (active), respectively. The inhibition is 23% in experiment [2] and -2% in experiment [3]. For the same compound, the result in experiment [5], in experiment [6], in experiment [7] and in experiment [8] was inactive.

For the compound `Oc1ccc(CCCNc2nc(NCc3cccc4ccccc34)nc(NC3CCNCC3)n2)cc1`, the growth inhibition in experiment [1] was -3%; in experiment [4], 91% (active). Moreover, the inhibition was 8% in experiment [2] and 1% in experiment [3]. The result in experiment [5], in experiment [6], in experiment [7] and in experiment [8] was inactive.

For the compound `CCc1cn2c3c(cc(C(=O)N[C@@H](Cc4ccccc4)[C@H](O)CNC(C)C)cc13)N(C)S(=O)(=O)C2`, the growth inhibition in experiment [1] and in experiment [4] was 98% (active) each time. Also, the values for the inhibition in experiment [2] and in experiment [3] were 16% and 8%, respectively. In addition, the result in experiment [5], in experiment [6], in experiment [7] and in experiment [8] was inactive.

Consider `COc1cc2ccccc2cc1OCCCN1CCN(CC(c2ccc(F)cc2)N2CCN(C(C)C)CC2)CC1` (stereo not given), for which the growth inhibition in experiment [1] was 92% (active); in experiment [4] it was 100% (active). For the same compound, the inhibition in experiment [2] is 72% (active); in experiment [3], -3%. Further, the result in experiment [5], in experiment [6], in experiment [7] and in experiment [8] was inactive.

Take `C=CCOC(=O)N1CCC(CNCc2cccc(-c3ccc(-c4nc5ccccc5[nH]4)s3)c2)C1` (stereo not given): the results for the growth inhibition in experiment [1] and in experiment [4] were 63% (active) and 99% (active), respectively. In addition, the results for the inhibition in experiment [2] and in experiment [3] were 9% and 0%, respectively. Also, the outcome in experiment [5], in experiment [6], in experiment [7] and in experiment [8] was inactive.

Consider `CN(C)CCCN(C)c1cccc2c1nc(-c1cccnc1)n2CCNCc1ccccc1`, for which the results for the growth inhibition in experiment [1] and in experiment [4] were 88% (active) and 89% (active), respectively. Besides, the inhibition in experiment [2] and in experiment [3] was 4% each time. In addition, the outcome in experiment [5], in experiment [6], in experiment [7] and in experiment [8] was inactive.

`Cc1ncc([N+](=O)[O-])n1CCOC(=O)NC(NCC1COc2ccccc2O1)C(Cl)(Cl)Cl` (stereo not given): the values for the growth inhibition in experiment [1] and in experiment [4] were 78% (active) and 101% (active), respectively. Besides, the inhibition in experiment [2] was -9%; in experiment [3] it was -4%. Further, the result in experiment [5], in experiment [6], in experiment [7] and in experiment [8] was inactive.

With `O=C(Nc1cccc(-c2cc(-c3c(Cl)cccc3Cl)no2)c1)c1cncc(-c2cccs2)c1`, the growth inhibition in experiment [1] is 39%; in experiment [4] it was 91% (active). Further, the inhibition in experiment [2] was -1%; in experiment [3], -2%. The outcome in experiment [5], in experiment [6], in experiment [7] and in experiment [8] was inactive.

Regarding `CCc1cn2c3c(cc(C(=O)N[C@@H](Cc4ccccc4)[C@H](O)CNC4CCC4)cc13)N(C)S(=O)(=O)CC2`, the growth inhibition in experiment [1] and in experiment [4] was 98% (active) throughout. For the same compound, the inhibition is -4% in experiment [2] and -3% in experiment [3]. Also, the result in experiment [5], in experiment [6], in experiment [7] and in experiment [8] was inactive.

Regarding `Oc1c(Cl)cc(Nc2nccc(Nc3ccc(Oc4ccccc4)cc3)n2)cc1Cl`, the growth inhibition was 26% in experiment [1] and 99% (active) in experiment [4]. In addition, the inhibition in experiment [2] is 8%; in experiment [3], -5%. Further, the result in experiment [5], in experiment [6], in experiment [7] and in experiment [8] was inactive.

Take `CO/C(=C\C=C\c1cc2cc(Cl)c(Cl)cc2[nH]1)C(=O)NCCCN1CC(C)N(C)CC1C` (stereo not given): the growth inhibition in experiment [1] was 73% (active); in experiment [4], 92% (active). In addition, the inhibition is 38% in experiment [2] and -2% in experiment [3]. Besides, the result in experiment [5], in experiment [6], in experiment [7] and in experiment [8] was inactive.

For `Cc1ccc(C)c(S(=O)(=O)NCC2CCN(Cc3ccc(O)cc3)CC2)c1`, the values for the growth inhibition in experiment [1] and in experiment [4] were 57% (active) and 87% (active), respectively. Further, the inhibition is 16% in experiment [2] and -6% in experiment [3]. For the same compound, the outcome in experiment [5], in experiment [6], in experiment [7] and in experiment [8] was inactive.

Consider `O=C(NC1CCC(CCN2Cc3cccc(F)c3C2)CC1)c1cccc(-c2cccnc2)c1` (stereo not given), for which the growth inhibition in experiment [1] is 82% (active); in experiment [4] it was 98% (active). The inhibition in experiment [2] is 16%; in experiment [3], -2%. In addition, the outcome in experiment [5], in experiment [6], in experiment [7] and in experiment [8] was inactive.
